{"source": "PubChem BioAssay (Tox21)", "note": "Where “and” joins values, the source holds several entries; their conditions need not be identical. Identical values can stand only once. Inconclusive results are not listed. Where a call stands in place of a potency, no number is given. The source holds several records for some structures; these can differ, active in one and inactive in another. Calls of active or inactive are those of the source. Calls follow the shape of the dose curve; as a rule, active = well fitted activation curve with a large enough effect in the repeat runs; inconclusive = weak or mixed curves; inactive = flat fitted curve, though single readings scatter. Potency is read from the fitted curve at half-maximal effect."}
{"assay": "A CellTox Green Cytotoxicity Assay to monitor cytotoxicity in HEK293 cells - 32 hour (AID 1224881); also: nearly all actives have a fitted effect of over 40% in size", "conditions": "CellTox Green fluorescence; series mostly up to 76.8 µM", "text": "National Center for Advancing Translational Sciences [NCATS]\nNIH Chemical Genomics Center [NCGC]\nU.S. Environmental Protection Agency [EPA]\nNational Institutes of Environmental Health Sciences [NIEHS]\nNational Toxicology Program [NTP]\nCell-based models are critical for drug discovery. Determining the natural cytotoxic effects resulting from test compounds is an essential research activity. A CellTox Green Cytotoxicity Assay to monitor cytotoxicity in real time of continues cell culture during 40 hours of the compound treatment was used to screen Tox21 10K library compounds in Hek293 cells. CellTox Green Cytotoxicity Assay is a nonlytic, homogeneous, biofluorescent method to measure cytotoxicity in cell culture after experimental manipulation. The assay system uses a proprietary asymmetric cyanine dye that is excluded from viable cells but preferentially stains the dead cell's DNA. […] Viable cells produce no appreciable increases in fluorescence. Therefore, the fluorescence signal produced by the binding interaction with dead cell DNA is proportional to cytotoxicity.\nThe mixture of Hek293 cell suspension and reagents were dispensed at 600cells/6 ul/well in 1536-well tissue culture treated black solid bottom plates using a Multidrop dispenser. After the assay plates were incubated at a 37 C/5% CO2 incubator for 5 hours, 23 nL of compounds dissolved in DMSO, positive and negative controls was transferred to the assay plate by a pintool work station. The plates were incubated at 37 C for 40 hours. The fluorescence intensity were measured at 0h, 8h, 16h, 24h, 32h and 40h time points using ViewLux plate reader during compound treatment."}
{"smiles": "C[N+](C)(C)CC(=O)[O-]", "Potency": "inactive"}
{"smiles": "S=c1[nH]c2ccccc2[nH]1", "Potency": "inactive"}
{"smiles": "C[C@]12CCC(=O)C=C1CC[C@@H]1[C@@H]2CC[C@@]2(C)[C@H]1CC[C@]2(C)O", "Potency": "44 µM (active) and inactive"}
{"smiles": "N#Cc1c(Cl)c(Cl)c(Cl)c(C#N)c1Cl", "Potency": "7.61 µM (active) and 6.16 µM (active)"}
{"smiles": "OC(c1ccc(Cl)cc1)(c1cncnc1)c1ccccc1Cl", "note": "(stereo not given)", "Potency": "25 µM (active) and inactive"}
{"smiles": "ClC(Cl)(Cl)Br", "Potency": "inactive"}
{"smiles": "ClCC(Cl)CCl", "Potency": "inactive"}
{"smiles": "O=[N+]([O-])c1ccc(Cl)c([N+](=O)[O-])c1", "Potency": "19.8 µM (active) and 24.5 µM (active)"}
{"smiles": "CC1(C)C(C(=O)OC(C#N)c2cccc(Oc3ccccc3)c2)C1(C)C", "note": "(stereo not given)", "Potency": "inactive"}
{"smiles": "N#Cc1nn(-c2c(Cl)cc(C(F)(F)F)cc2Cl)c(N)c1S(=O)C(F)(F)F", "note": "(stereo not given)", "Potency": "inactive"}
{"smiles": "C=CC(Cl)CCl", "note": "(stereo not given)", "Potency": "inactive"}
{"smiles": "CC1(C)Cc2cccc(O)c2O1", "Potency": "inactive"}
{"smiles": "ClCc1ccccn1", "Potency": "inactive"}
{"smiles": "CC(C)CON=O", "Potency": "inactive"}
{"smiles": "CCCCOCCOC(C)=O", "Potency": "inactive"}
{"smiles": "CCCCOCC1CO1", "note": "(stereo not given)", "Potency": "inactive and 19.5 µM (active)"}
{"smiles": "Oc1ccc(Cl)cc1Cc1ccccc1", "Potency": "12.3 µM (active) and 22.1 µM (active) and 21.3 µM (active)"}
{"smiles": "CCN(CC)C(=O)C(C)Oc1cccc2ccccc12", "note": "(stereo not given)", "Potency": "inactive"}
{"smiles": "CCCCCCCC[N+](C)(CCCCCCCC)CCCCCCCC", "Potency": "17.3 µM (active) and 27.6 µM (active) and 11 µM (active)"}
{"smiles": "CCOP(=S)(OCC)SCSC(C)(C)C", "Potency": "inactive"}
{"smiles": "Clc1ccc(C(Cl)(Cl)Cl)cc1", "Potency": "inactive"}
{"smiles": "CCOP(=O)(O)OCC", "note": "(tested in a mixture with another compound)", "Potency": "inactive and 24.3 µM (active)"}
{"smiles": "CCCCCCCCCc1ccc(O)cc1", "Potency": "inactive"}
{"smiles": "ClC(Cl)(Cl)c1ccccc1", "Potency": "inactive"}
{"smiles": "CNC(=O)Oc1cccc2c1OC(C)(C)C2", "Potency": "inactive"}
{"smiles": "CCC1(c2ccc(N)cc2)CCC(=O)NC1=O", "note": "(stereo not given)", "Potency": "inactive"}
{"smiles": "COc1ccc(C=O)cc1OC", "Potency": "inactive"}
{"smiles": "CC(C)(c1ccccc1)c1ccc(O)c(C(C)(C)c2ccccc2)c1", "Potency": "38.5 µM (active) and 43.6 µM (active)"}
{"smiles": "O=[N+]([O-])c1ccc(Nc2ccccc2)cc1", "Potency": "inactive"}
{"smiles": "CSc1nc(NC(C)C)nc(NC(C)C)n1", "Potency": "inactive"}
{"smiles": "O=NN1CCOCC1", "Potency": "inactive"}
{"smiles": "CCCCSP(=O)(SCCCC)SCCCC", "Potency": "inactive"}
{"smiles": "Cc1ccc(N=CN(C)C=Nc2ccc(C)cc2C)c(C)c1", "Potency": "inactive"}
{"smiles": "COP(=S)(OC)SCn1nnc2ccccc2c1=O", "Potency": "inactive"}
{"smiles": "CCNc1nc(Cl)nc(NC(C)(C)C#N)n1", "Potency": "inactive"}
{"smiles": "Clc1cccc(Cl)c1", "Potency": "inactive"}
{"smiles": "CN(C)c1nc(=O)n(C2CCCCC2)c(=O)n1C", "Potency": "inactive"}
{"smiles": "CC(C)(c1ccc(OCC2CO2)cc1)c1ccc(OCC2CO2)cc1", "note": "(stereo not given)", "Potency": "inactive"}
{"smiles": "CC1=C(C(=O)Nc2ccccc2)SCCO1", "Potency": "inactive"}
{"smiles": "Nc1ccc2ccccc2c1", "Potency": "inactive"}
